FUS suppressor = qHTS for Suppressors of FUS Proteinopathy: Primary screen using FUS-linked yeast assay. S. cerevisiae FUS-expressing, growth rescue, OD600, 24 h. Potency, µM (titrated, usually from 76.6 µM), most hits filed as activators. actives 0.24% (n = 390,000); further: nearly all actives have a fitted effect of over 55% in size
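Cultures pregrown in 2.5% raffinose medium are shifted to minimal medium containing 2% galactose to express toxic FUS. Compounds are tested at several concentrations. After 24hr at 30C, growth is quantified at 600 nm absorbance.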
Abeta rescue = qHTS for compounds that reverse cellular toxicity of Amyloid beta (A-beta) peptide in yeast: Primary Screen. Potency, µM (top dose mostly 46.1 µM), actives largely listed as activators. yeast expressing A-beta42, growth rescue, OD600, 48 h; response scale: 0% DMSO, 100% iron-clioquinol control. actives 0.063% (n = 410,000); further: nearly all actives have a fitted effect of over 55% in size
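Yeast growth medium received pinned compounds, then yeast cells expressing toxic A-beta were added; plates incubated at 30 C for 48 hr. Growth read as absorbance at 600 nm, normalized to DMSO and equimolar FeCl3 plus clioquinol controls.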
aSyn rescue = qHTS of alpha-syn Inhibitors; Yeast expressing alpha-synuclein, growth rescue, BacTiter-Glo, 24 h; Potency, µM (highest dose often 46.1 µM), actives largely listed as activators; actives 0.14% (n = 370,000); further: nearly all actives have a fitted effect of over 65% in size
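Galactose-induced alpha-syn yeast (OD600=0.02, raffinose-pregrown) + pinned cpd, 24 hr, 30 deg C; growth by BacTiter-Glo luminescence. Growth restoration scores as activation.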
Mito fusion act = qHTS Assay for Small Molecule Inhibitors of Mitochondrial Division or Activators of Mitochondrial Fusion | S. cerevisiae fusion-defective mutant growth rescue, CellTiterGlo 48 h | Potency, µM (series often up to 46.1 µM), most hits filed as activators | actives 0.23% (n = 320,000) | AID 485298, 2010; further: nearly all actives have a fitted effect of over 45% in size
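Luminescent cell viability in 1536-well qHTS format served as the measure of rescued growth in ts fusion-mutant S. cerevisiae cultured on non-fermentable YPEG for 48 hours at 37C.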
TDP43 rescue = qHTS of TDP-43 Inhibitors | TDP-43 expressing yeast growth rescue, BacTiter-Glo, 24 h | Potency, µM (highest dose often 46.1 µM), usual class: activators | actives 1.8% (n = 410,000) | AID 652104, 2013; further: nearly all actives have a fitted effect of over 50% in size
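Cell-based yeast growth screen: TDP-43 expression induced in galactose, inoculum OD600=0.02 after raffinose pregrowth to mid-log. Read-out BacTiter-Glo luminescence at 24 hr, 30 deg C; inhibition of toxicity seen as signal increase.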
Each line names hits and unclear results; the compound was inactive in the other large screens. Only some compounds are listed: those with a hit (about 2.2% of all), similar ones and a draw of the others. The call rests on the fitted dose curve; in most records, active means well fitted curve in the direction sought with a large enough effect; inconclusive means small, poorly fitted or top-dose-only effect, or another doubt; inactive means no such curve, though single readings can be large; an effect the other way counts as inactive or inconclusive.

CN1/C(=C/C(=O)CSc2ccccc2C(=O)O)C(C)(C)c2ccccc21	Abeta rescue inconclusive, TDP43 rescue 20µM
Cc1ccc(Cl)cc1N1CCN(S(=O)(=O)c2c(C)noc2C)CC1	Mito fusion act 18µM
CCNC(=O)OCCN1C(=O)CCC12CCC(c1ccc(Cl)cc1)CC2 (configuration not stated)	none (no result: Abeta rescue, aSyn rescue, Mito fusion act, TDP43 rescue)
CCOC(=O)C1=C(CN2CCC(C(=O)OCC)CC2)NC(=O)NC1c1ccc(Cl)cc1 (configuration not stated)	none (no result: aSyn rescue, Mito fusion act)
Cc1cc(C)c2nc(N3CCCN(C(=O)c4ccco4)CC3)c(C#N)cc2c1	TDP43 rescue 18µM (no result: aSyn rescue)
CCOC(=O)[C@]12CCCC=C1N(CCC1=CCCCC1)C(=O)[C@H](CC(=O)NCc1cccc3ccccc13)C2	Abeta rescue inconclusive, TDP43 rescue 35µM (no result: Mito fusion act)
COC(=O)c1ccc2c(c1O)C(=O)c1ccccc1C2=O	TDP43 rescue 7.9µM
CSc1nc(Cl)c(Br)c(Nc2c[nH]c(=O)[nH]c2=O)n1	none (no result: Mito fusion act)
COc1ccc(S(=O)(=O)NCCS(=O)(=O)N2CCN(c3ccccc3F)CC2)cc1	none (no result: aSyn rescue, Mito fusion act)
CCc1nnc(NC(=O)c2ccc(S(=O)(=O)N(CC(C)C)CC(C)C)cc2)o1	aSyn rescue 22µM, TDP43 rescue inconclusive
CN1/C(=C/C(=O)COC(=O)C2COc3ccccc3O2)C(C)(C)c2ccccc21 (configuration not stated)	TDP43 rescue 32µM (no result: Mito fusion act)
O=C1SC(Nc2ccccc2)C(=O)N1c1ccccc1 (configuration not stated)	none (no result: FUS suppressor, Abeta rescue, Mito fusion act, TDP43 rescue)
Cc1ccc(O)c(Nc2nc3ccccc3c3nncn23)c1	none (no result: aSyn rescue, Mito fusion act)
C/C(=N\Nc1ccc(C(=O)O)cc1)c1ccc(-n2ccnc2)cc1	none
CC1(C)CCc2cc(O)ccc2O1	none (no result: FUS suppressor, Abeta rescue, Mito fusion act, TDP43 rescue)
COc1ccc(-c2nnc3sc(COc4ccccc4)nn23)cc1	TDP43 rescue 2.8µM
CCn1c(SCc2ccc(F)cc2Cl)nnc1-c1nonc1NC(C)=O	none (no result: aSyn rescue, Mito fusion act)
CCN1/C(=C(\O)c2ccccc2)C(=O)c2ccccc2S1(=O)=O	aSyn rescue 4µM, TDP43 rescue inconclusive
CC(C)(C)C(=O)Nc1ccc(C(=O)N/N=C/c2ccccc2OC(=O)c2ccc(Cl)cc2)cc1	FUS suppressor 22µM
Fc1c(F)c(F)c(CSc2nc3ccccc3[nH]2)c(F)c1F	TDP43 rescue 11µM
Cc1nnc(NC(=O)c2ccc(S(=O)(=O)N(C)Cc3ccccc3)cc2)o1	Abeta rescue inconclusive, aSyn rescue inconclusive, TDP43 rescue 18µM
O=C(O)C1C2C=CC(CC2)C1C(=O)O (configuration not stated)	FUS suppressor inconclusive, Abeta rescue inconclusive, TDP43 rescue 20µM
CCOc1ccccc1O[C@H](c1ccccc1)[C@H]1CNCCO1	none
Nc1ccc2c(c1)OCCOCCOCCOCCOCCO2	none
CCCCC(=O)N(C)c1c(C)nc2ccc(C(=O)Nc3cccc(OC)c3)cn12	none (no result: Mito fusion act)
CCOC(=O)[C@]12CCC=C1N(CCC1=CCCCC1)C(=O)[C@H](CC(=O)NCCCOC)C2	none (no result: Mito fusion act)
O=C(Oc1ccc(=O)n(-c2ccccc2)n1)c1ccc(Cl)cc1	TDP43 rescue inconclusive
N#Cc1nc(COc2ccc(Cl)cc2)oc1NCc1ccc2c(c1)OCO2	none
COc1cccc(NC(=O)CN(C)C(=O)c2cccc(S(=O)(=O)N3c4ccccc4CC3C)c2)c1 (configuration not stated)	FUS suppressor 22µM
Cc1ccc(CSc2nnc(-c3cccnc3)o2)cc1	TDP43 rescue 13µM
CC(=O)c1ccc(Nc2nc(C)cc(C)n2)cc1	none
C/C(=N\Nc1ccccc1Cl)c1ccc(-n2ccnc2)cc1	TDP43 rescue 7.1µM
O=C1N[C@@H](Cc2c[nH]c3ccccc23)COC(=O)[C@H](Cc2ccc(F)cc2)C/C=C\C[C@@H]1CC(=O)N(CCO)Cc1ccccc1	FUS suppressor 28µM (no result: Mito fusion act)
C[C@H](O)[C@@H]1CN2CCc3c([nH]c4cccc(-c5ccccc5)c34)[C@@H]2C[C@@H]1N(C)C(=O)c1ccco1	none (no result: Abeta rescue, aSyn rescue, Mito fusion act, TDP43 rescue)
CN(C1CCCCC1)S(=O)(=O)c1ccc(NC(=O)c2ccc(Br)o2)cc1	Mito fusion act 11µM
CN(c1ccccc1)c1nc(-n2ccnc2)nc(-n2ccnc2)n1	TDP43 rescue inconclusive
COc1cccc(C(c2sc3nc(-c4ccco4)nn3c2O)N2CCC(O)CC2)c1 (configuration not stated)	none (no result: aSyn rescue, Mito fusion act)
CC(=O)N1CCN(CCS(=O)(=O)c2cc(Cl)ccc2Cl)CC1	TDP43 rescue inconclusive (no result: Mito fusion act)
Cc1cc(C)cc(NC(=S)/N=C(\N)Nc2nc(C)c3ccccc3n2)c1	TDP43 rescue 16µM (no result: FUS suppressor)
COc1cccc(NC(=O)c2csc3c2CCCC3)c1	TDP43 rescue 18µM
O=C(NCC1CCCN(C(=O)Cc2ccccc2Cl)C1)c1ccc(F)cc1 (configuration not stated)	none
CCOC(=O)c1cccc(Nc2nc(-c3cccnc3)nc3ccccc23)c1	TDP43 rescue 18µM
Cc1nnc(NC(=O)c2ccc3ccccc3c2)o1	Abeta rescue 16µM, aSyn rescue inconclusive, TDP43 rescue inconclusive
COc1ccc(-c2nc(SC(C)C(=O)NC3CC3)n[nH]2)cc1 (configuration not stated)	none
CCOc1ccccc1-c1nc(-c2ccc(C)nc2OC)no1	FUS suppressor inconclusive, TDP43 rescue 20µM
O=C(N/N=C/c1ccccc1)NC1CCCCC1	none (no result: FUS suppressor)
O=S(=O)(Nc1cccc2c1CCCC2)c1cccc(C(F)(F)F)c1	Abeta rescue inconclusive, aSyn rescue inconclusive, TDP43 rescue 25µM
COc1ccccc1OCCNC(=O)C(=O)c1c[nH]c2ccccc12	TDP43 rescue inconclusive
COc1ccc(Nc2nc3ccccc3n3cnnc23)cc1Cl	none
CN(C)c1ncnc2c1ncn2[C@H]1CN(Cc2cccs2)C[C@@H](CO)O1	none (no result: Mito fusion act)
CCn1nc(NS(=O)(=O)c2cccc3nonc23)c2cc3ccc(C)cc3nc21	none

Source: PubChem BioAssay (National Center for Advancing Translational Sciences (NCATS))
